This is one part of a sample in which hits are shown more often than they occur.
HIV RNase H inh-1 – blocks HIV-1 RNase H cleavage of RNA/DNA duplex. RT-RNase H RNA/DNA duplex cleavage, fluorescence. inhibition, % at 10 µM. actives 1.9% (n = 65,000). AID 565; in the data active = inhibition above about 50%
HIV RNase H inh-2 – confirmation of HIV-1 reverse transcriptase RNase H inhibitors | inhibition, % at 10 µM | shares compounds with HIV RNase H inh-1 | actives 39% (n = 1,000) | AID 651 | Recombinant RT RNase H, fluorescent RNA/DNA duplex cleavage; in the data active = inhibition above about 48%
* = called active by the depositor; ? = inconclusive.

SMILES | HIV RNase H inh-1 | others
CCOC(=O)c1c(C)oc2cc(Br)c(OC(=O)N3CCOCC3)cc12 | -8
Cc1oncc1C(=S)Nc1ccccc1 | 74* | HIV RNase H inh-2=25
Cn1c(=O)n(CCN2CCOCC2)c(=O)c2c1nc1n2CCN1c1ccccc1 | -2
CC1(c2ccc(Cl)cc2Cl)OCC(Cn2ccnc2)O1 (stereo unspecified) | -10
CCN1CCN(C(c2cccs2)C(C)NC(=O)c2ccccc2F)CC1 (stereo unspecified) | -15
Cc1ccccc1C(=O)Nc1ccc(Cl)cn1 | -13
CCc1nnc(NC(=O)C2CCCN2S(=O)(=O)c2ccc(F)cc2)s1 (stereo unspecified) | 1
COc1ccc(S(=O)(=O)N2CCc3ccccc32)cc1C(=O)OCc1nnc(-c2ccccc2)o1 | -2
CCCCn1c(SCC(=O)N2CCCc3ccccc32)nc2c1c(=O)n(C)c(=O)n2C | -6
O=C(O)CCn1[nH]c(=O)ccc1=O | -3
COC(=O)c1ccc(OC)c(CSc2nnc(-c3ccc(C)cc3)o2)c1 | 66* | HIV RNase H inh-2=48
Cn1cc(SCC(=O)N2CCN(c3ccccc3)CC2)c2ccccc21 | -25
CCCN(CCC)S(=O)(=O)c1ccc(C(=O)Nc2nnc(CSC)o2)cc1 | 20
CC(=O)Nc1cc(NC(C)=O)cc(C(=O)NC(C)(C)C)c1 | 0
O=C(CSc1ccc2nnc(-c3ccc(Cl)cc3)n2n1)N1CCN(c2ccccc2)CC1 | 60* | HIV RNase H inh-2=48
COc1ccc(C2C(C(C)=O)=C(C)Nc3ncnn32)cc1OC (stereo unspecified) | -6
CN(Cc1ccccc1)Cc1nc2c([nH]1)c(=O)n(C)c(=O)n2C | -2
CCOC(=O)c1ccccc1NC1CC(=O)N(c2ccccc2C)C1=O (stereo unspecified) | 43
COc1ccc(Br)cc1/C=c1\sc2nc(-c3ccco3)nn2c1=O | 73* | HIV RNase H inh-2=?
O=C(c1ccc2snnc2c1)N1CCOCC1 | 0
Cc1csc2nc(CNS(=O)(=O)c3cccnc3)cn12 | -10
CN1/C(=N\O)c2cccc3cccc1c23 | 61* | HIV RNase H inh-2=2
COc1ccc(OCc2nn3c(Cn4cnc5ccccc54)nnc3s2)cc1 | -24
COc1cc2c(cc1OC)C(C)N(C(=O)C1COc3ccccc3O1)CC2 (stereo unspecified) | -19
COCCOC(=O)C1=C(C)NC(SCC(=O)NC(C)(C)C)=C(C#N)C1c1ccco1 (stereo unspecified) | 3
Cc1cc(C)cc(N2C(=O)C3C4C=CC(C4)C3C2=O)c1 (stereo unspecified) | -8
